Measurements taken from the supplement of paper PMC4709259.
Structures can show the parent of a compound that is named as a salt. ± gives the standard deviation.

What follows are molecules tested on Jurkat (assay: mean cell size (FSC-A) relative to DMSO control (fraction of control); higher = larger cells). Settings: 48 h.
Summary of the method: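 Jurkat cells seeded at 600 cells/µl were incubated 1 h, then exposed for 48h to the Enzo Screen-Well FDA Approved Drug Library v2.0 at 25µM in 0.9% (v/v) final DMSO. Drugs that cut counts below 20% of controls were diluted 10-fold and retested, down to 25nM. Cell count and mean cell size (forward scatter area) were read on an Accuri C6 flow cytometer, relative to solvent-only controls. Plates held 6-12 controls; values are means of 3 biological replicates.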

| Structure (SMILES) | mean cell size |
| --- | --- |
| C[C@H]1C[C@H]2[C@@H]3CCC4=CC(=O)C=C[C@]4(C)[C@@]3(F)[C@@H](O)C[C@]2(C)[C@@]1(O)C(=O)CO [Betamethasone] (concentration: 25 µM) | 0.914 ± 0.018 |
| CC(=O)Oc1ccccc1C(=O)Nc1ncc([N+](=O)[O-])s1 [Nitazoxanide] (concentration: 2.5 µM) | 0.9325 ± 0.0054 |
| Clc1cccc(Cl)c1NC1=NCCN1 [Clonidine·HCl] (concentration: 25 µM) | 0.931 ± 0.049 |
| CN(C)c1cc(NC(=O)CNC(C)(C)C)c(O)c2c1C[C@H]1C[C@H]3[C@H](N(C)C)C(=O)C(C(N)=O)=C(O)[C@@]3(O)C(=O)C1=C2O [Tigecycline] (concentration: 25 µM) | 1.01 ± 0.051 |
| C[C@H](N)[C@H](O)c1cccc(O)c1 [Metaraminol Bitartrate] (concentration: 25 µM) | 1.04 ± 0.058 |
| O=P(O)(O)C(O)(Cc1cccnc1)P(=O)(O)O [Risredonic Acid] (concentration: 25 µM) | 0.964 ± 0.048 |
| N=c1nc(N2CCCCC2)cc(N)n1O [Minoxidil] (concentration: 25 µM) | 1 ± 0.024 |
| CCOC(=O)c1ncn2c1CN(C)C(=O)c1cc(F)ccc1-2 [Flumazenil] (concentration: 25 µM) | 0.95 ± 0.014 |
| CN(C)CCc1c[nH]c2ccc(CS(=O)(=O)N3CCCC3)cc12 [Almotriptan] (concentration: 25 µM) | 0.95 ± 0.053 |
| CN(C)CCC[C@@]1(c2ccc(F)cc2)OCc2cc(C#N)ccc21 [Escitalopram] (concentration: 25 µM) | 1.06 ± 0.039 |
| Clc1ccc(CCC(Cn2ccnc2)Sc2c(Cl)cccc2Cl)cc1 (stereo not given) [Butoconazole Nitrate] (concentration: 25 µM) | 0.953 ± 0.05 |
| O=C1N=C(O)CN1N=Cc1ccc(-c2ccc([N+](=O)[O-])cc2)o1 [Dantrolene·Na] (concentration: 25 µM) | 1 ± 0.021 |
| CNCC[C@H](Oc1cccc2ccccc12)c1cccs1 [Duloxetine·HCl] (concentration: 25 µM) | 1.02 ± 0.069 |
| Cc1cc2c(s1)Nc1ccccc1N=C2N1CCN(C)CC1 [Olanzapine] (concentration: 25 µM) | 1.02 ± 0.06 |
| CC(C)(C)NCC(O)c1cc(O)cc(O)c1 (stereo not given) [Terbutaline Hemisulfate] (concentration: 25 µM) | 0.92 ± 0.066 |
| COC(=O)[C@H](c1ccccc1Cl)N1CCc2sccc2C1 [Clopidogrel Hydrogen Sulfate] (concentration: 25 µM) | 0.981 ± 0.051 |

The molecules below were run on Jurkat (assay: cell count relative to DMSO control (fraction of control); higher = more cells (less growth inhibition)). Settings: 48 h.

| Structure (SMILES) | cell count |
| --- | --- |
| CO/N=C(\C(=O)N[C@@H]1C(=O)N2C(C(=O)OC(C)OC(C)=O)=C(COC(N)=O)CS[C@H]12)c1ccco1 (stereo not given in full) [Cefuroxime Axetil] (concentration: 25 µM) | 0.895 ± 0.057 |
| CNCCCC1c2ccccc2C=Cc2ccccc21 [Protriptyline·HCl] (concentration: 25 µM) | 0.821 ± 0.056 |
| Cc1c2oc3c(C)ccc(C(=O)N[C@@H]4C(=O)N[C@H](C(C)C)C(=O)N5CCC[C@H]5C(=O)N(C)CC(=O)N(C)[C@@H](C(C)C)C(=O)O[C@@H]4C)c3nc-2c(C(=O)N[C@@H]2C(=O)N[C@H](C(C)C)C(=O)N3CCC[C@H]3C(=O)N(C)CC(=O)N(C)[C@@H](C(C)C)C(=O)O[C@@H]2C)c(N)c1=O [Dactinomycin (= Actinomycin D)] (concentration: 25 nM) | 0.49 ± 0.11 |
| Cc1cc(C2CCCCC2)n(O)c(=O)c1 [Ciclopirox] (concentration: 2.5 µM) | 0.395 ± 0.07 |
| C[C@@H](NCCCc1cccc(C(F)(F)F)c1)c1cccc2ccccc12 [Cinacalcet·HCl] (concentration: 25 µM) | 0.577 ± 0.089 |
| CCCCCCCCCC(=O)N[C@@H](Cc1c[nH]c2ccccc12)C(=O)N[C@H](CC(N)=O)C(=O)N[C@@H](CC(=O)O)C(=O)N[C@@H]1C(=O)NCC(=O)N[C@@H](CCCN)C(=O)N[C@@H](CC(=O)O)C(=O)N[C@H](C)C(=O)N[C@@H](CC(=O)O)C(=O)NCC(=O)N[C@H](CO)C(=O)N[C@@H]([C@H](C)CC(=O)O)C(=O)N[C@@H](CC(=O)c2ccccc2N)C(=O)O[C@@H]1C [Daptomycin] (concentration: 25 µM) | 0.917 ± 0.039 |
| CCOc1cc(CC(=O)N[C@@H](CC(C)C)c2ccccc2N2CCCCC2)ccc1C(=O)O [Repaglinide] (concentration: 25 µM) | 0.728 ± 0.063 |
| CCCCC1=NC2(CCCC2)C(=O)N1Cc1ccc(-c2ccccc2-c2nnn[nH]2)cc1 [Irbesartan] (concentration: 25 µM) | 0.401 ± 0.013 |
| NNc1nncc2ccccc12 [Hydralazine·HCl] (concentration: 25 µM) | 0.537 ± 0.045 |
| Cc1ccnc2c1NC(=O)c1cccnc1N2C1CC1 [Nevirapine] (concentration: 25 µM) | 0.476 ± 0.11 |
| CNCC[C@@H](Oc1ccccc1C)c1ccccc1 [Atomoxetine·HCl] (concentration: 25 µM) | 0.81 ± 0.12 |
| CCc1cc(C(N)=S)ccn1 [Ethionamide] (concentration: 25 µM) | 1.05 ± 0.1 |
| CN1CCC(=C2c3ccccc3C=Cc3ccccc32)CC1 [Cyproheptadine·HCl Sesquihydrate] (concentration: 25 µM) | 0.762 ± 0.049 |
| Nc1nc(/C(=C/CC(=O)O)C(=O)N[C@@H]2C(=O)N3C(C(=O)O)=CCS[C@H]23)cs1 [Ceftibuten] (concentration: 25 µM) | 1.11 ± 0.031 |
| C=C(CC)C(=O)c1ccc(OCC(=O)O)c(Cl)c1Cl [Ethacrynic Acid] (concentration: 25 µM) | 0.453 ± 0.058 |
| N[C@@H]1CONC1=O [Cycloserine] (concentration: 25 µM) | 0.475 ± 0.095 |
| NCCC(O)(P(=O)(O)O)P(=O)(O)O [Pamidronate Disodium  Pentahydrate (Pamidronic Acid)] (concentration: 25 µM) | 0.822 ± 0.023 |
| CC(C)c1ccc2oc3nc(N)c(C(=O)O)cc3c(=O)c2c1 [Amlexanox] (concentration: 25 µM) | 0.469 ± 0.12 |
| O=NN(CCCl)C(=O)NCCCl [Carmustine] (concentration: 25 µM) | 0.767 ± 0.014 |
| CCCCc1nc(Cl)c(CO)n1Cc1ccc(-c2ccccc2-c2nnn[nH]2)cc1 [Losartan Potassium] (concentration: 25 µM) | 0.418 ± 0.1 |

| Structure (SMILES) | cell count |
| --- | --- |
| CC(=O)O[C@H]1C[C@@H]2CC[C@@H]3[C@H](CC[C@@]4(C)[C@H]3C[C@H]([N+]3(C)CCCCC3)[C@@H]4OC(C)=O)[C@@]2(C)C[C@@H]1N1CCCCC1 [Vecuronium Bromide] (concentration: 25 µM) | 0.294 ± 0.13 |
| CN[C@H]1CC[C@@H](c2ccc(Cl)c(Cl)c2)c2ccccc21 [Sertraline·HCl] (concentration: 2.5 µM) | 0.853 ± 0.12 |
| CC(=O)OCC(=O)[C@@]1(O)CC[C@H]2[C@@H]3CCC4=CC(=O)CC[C@]4(C)[C@H]3C(=O)C[C@@]21C [Cortisone Acetate] (concentration: 25 µM) | 0.823 ± 0.082 |
| C[C@H]1C[C@H]2[C@@H]3CCC4=CC(=O)C=C[C@]4(C)[C@@]3(F)[C@@H](O)C[C@]2(C)[C@@]1(O)C(=O)CO [Betamethasone] (concentration: 25 µM) | 0.764 ± 0.084 |
| CC(=O)Oc1ccccc1C(=O)Nc1ncc([N+](=O)[O-])s1 [Nitazoxanide] (concentration: 2.5 µM) | 0.862 ± 0.091 |
| Clc1cccc(Cl)c1NC1=NCCN1 [Clonidine·HCl] (concentration: 25 µM) | 0.224 ± 0.083 |
| CN(C)c1cc(NC(=O)CNC(C)(C)C)c(O)c2c1C[C@H]1C[C@H]3[C@H](N(C)C)C(=O)C(C(N)=O)=C(O)[C@@]3(O)C(=O)C1=C2O [Tigecycline] (concentration: 25 µM) | 0.784 ± 0.06 |
| C[C@H](N)[C@H](O)c1cccc(O)c1 [Metaraminol Bitartrate] (concentration: 25 µM) | 0.774 ± 0.12 |
| O=P(O)(O)C(O)(Cc1cccnc1)P(=O)(O)O [Risredonic Acid] (concentration: 25 µM) | 0.428 ± 0.091 |
| N=c1nc(N2CCCCC2)cc(N)n1O [Minoxidil] (concentration: 25 µM) | 0.703 ± 0.083 |
| CCOC(=O)c1ncn2c1CN(C)C(=O)c1cc(F)ccc1-2 [Flumazenil] (concentration: 25 µM) | 0.87 ± 0.025 |
| CN(C)CCc1c[nH]c2ccc(CS(=O)(=O)N3CCCC3)cc12 [Almotriptan] (concentration: 25 µM) | 0.62 ± 0.18 |
| CN(C)CCC[C@@]1(c2ccc(F)cc2)OCc2cc(C#N)ccc21 [Escitalopram] (concentration: 25 µM) | 0.382 ± 0.085 |
| Clc1ccc(CCC(Cn2ccnc2)Sc2c(Cl)cccc2Cl)cc1 (stereo not given) [Butoconazole Nitrate] (concentration: 25 µM) | 0.953 ± 0.094 |
| O=C1N=C(O)CN1N=Cc1ccc(-c2ccc([N+](=O)[O-])cc2)o1 [Dantrolene·Na] (concentration: 25 µM) | 0.837 ± 0.068 |
| CNCC[C@H](Oc1cccc2ccccc12)c1cccs1 [Duloxetine·HCl] (concentration: 25 µM) | 0.353 ± 0.073 |
| Cc1cc2c(s1)Nc1ccccc1N=C2N1CCN(C)CC1 [Olanzapine] (concentration: 25 µM) | 0.914 ± 0.1 |
| CC(C)(C)NCC(O)c1cc(O)cc(O)c1 (stereo not given) [Terbutaline Hemisulfate] (concentration: 25 µM) | 0.503 ± 0.057 |
| COC(=O)[C@H](c1ccccc1Cl)N1CCc2sccc2C1 [Clopidogrel Hydrogen Sulfate] (concentration: 25 µM) | 0.942 ± 0.095 |
